Cruzain Triton: inhibitors of Trypanosoma cruzi cruzain with detergent; 200,000 compounds, 0.43% hits; Potency, µM, most hits filed as inhibitors; P25779; purified cruzain, Z-FR-AMC fluorescence, 0.01% Triton; note: nearly all actives have a fitted effect of over 40% in size
Target sequence (P25779 123-467 limits assumed): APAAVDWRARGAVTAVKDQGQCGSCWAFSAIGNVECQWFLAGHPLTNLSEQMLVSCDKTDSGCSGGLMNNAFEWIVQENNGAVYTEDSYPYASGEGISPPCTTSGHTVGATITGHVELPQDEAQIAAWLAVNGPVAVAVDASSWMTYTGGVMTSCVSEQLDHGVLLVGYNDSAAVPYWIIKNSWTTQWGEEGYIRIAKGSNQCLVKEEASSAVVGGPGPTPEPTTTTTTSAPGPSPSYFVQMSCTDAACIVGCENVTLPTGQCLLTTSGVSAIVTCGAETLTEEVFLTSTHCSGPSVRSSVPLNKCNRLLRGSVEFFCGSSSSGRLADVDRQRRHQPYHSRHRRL
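Sodium acetate buffer (100 mM, pH 5.5) containing 5 mM DTT and 0.01% Triton X-100 hosted 1.5 nM cruzain and test compound for 15 min at room temperature. Cleavage of 2 uM Z-FR-AMC was then tracked by fluorescence.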
Cruzain inh noDet: inhibitors of Trypanosoma cruzi cruzain without detergent | P25779 | purified cruzain, Z-FR-AMC fluorescence, no detergent | Potency, µM, most hits filed as inhibitors | 200,000 compounds, 2.3% hits; note: nearly all actives have a fitted effect of over 40% in size
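Detergent-free condition (0.00005% Triton X-100) in acetate buffer pH 5.5 with DTT. 1.5 nM enzyme and compound were pre-mixed 15 min, then 2 uM Z-FR-AMC substrate added; reaction progress from fluorescence change between first and third reads (60 s).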
Large screens that a line does not name were inactive; ! = a repeat was not active. Rows were chosen to be rich in hits. Some 2.5% of all compounds tested hit in one or more screens of this group. Calls come from the whole dose curve; as a rule, active = well fitted curve in the direction sought with a large enough effect; inconclusive = small, poorly fitted or top-dose-only effect, or another doubt; inactive = no such curve, though single readings can be large; an effect the other way counts as inactive or inconclusive.

N#C/C(=C\c1cc([N+](=O)[O-])c(N2CCCCC2)cc1N1CCCCC1)c1nn(-c2ccccc2)c(N)c1C#N	Cruzain inh noDet 7.94µM
CCCc1ccc(S(=O)(=O)N2CCC(c3nnc(-c4cccc(C)c4)o3)CC2)cc1	none
O=C(N/N=C/c1c[nH]c2ccccc12)c1cc(-c2ccccc2)n[nH]1	none
CN(C)c1ncc2nc(-c3ccc(Cl)cc3)c(=O)n(Cc3cccs3)c2n1	none
CN1[C@@H](c2ccccc2)CC(=NO)C[C@H]1c1ccccc1	none
O=C(CN1C(=O)c2ccccc2C1=O)NCC(=O)OCC(=O)c1ccc(Br)cc1	none
Cc1cccc(CNc2nc(-c3ccoc3)nc3ccccc23)c1	Cruzain inh noDet inconclusive
Cc1ccc(S(=O)(=O)Oc2ccccc2/C=N/NC(=O)c2nn(C)cc2[N+](=O)[O-])cc1	none
N=C(N)SCc1nc2ccccc2c(=O)n1-c1ccccc1	Cruzain inh noDet 25µM!
COc1ccc(OC)c(NC(=O)c2cn(CC(C)C)c(=O)c3cc(OC)c(OC)cc23)c1	Cruzain inh noDet inconclusive
CCOC(=O)c1sc(NC(=O)c2ccncc2)c(C#N)c1C	none
COC(=O)c1ccc(C(NC(=O)OCc2ccccc2)/C(C)=C/[C@@H](C)C(=O)N2CCN(C)CC2)cc1 (some centres undefined)	none
Cc1nn(-c2ccccc2)c(Cl)c1C1C(C#N)=C(N)Oc2c1c(=O)oc1ccccc21 (centres undefined)	Cruzain inh noDet 15.8µM
COc1cc(C(CC(=O)Nc2ccc(Br)cn2)N2Cc3ccccc3C2=O)cc(OC)c1OC (centres undefined)	none
O=C(O)CN(CCN(CC(=O)O)CC(=O)O)CC(=O)O.[Mn]	none
COC(=O)C1=C(C)Nc2nc(SCc3ccccc3)[nH]c(=O)c2C1c1cccs1 (centres undefined)	Cruzain inh noDet 25µM
Cc1ccc(C)c(N(C)S(=O)(=O)c2ccc3[nH]cc(C(=O)NC4CCCC4)c(=O)c3c2)c1	none
CCOC(=O)c1c(NC(=S)Nc2ccccc2)sc2c1CC(C)(C)SC2	Cruzain inh noDet 12.6µM
O=C(NCCc1ccccc1)c1ccc2nc(-c3ccco3)c(-c3ccco3)nc2c1	Cruzain Triton 16µM, Cruzain inh noDet inconclusive
O=C(COc1ccccc1F)Nc1ccc2nc(SCC(=O)N3CCc4ccccc43)sc2c1	none
COc1ccccc1OCC(=O)Nc1oc(-c2ccccc2)c(-c2ccccc2)c1C#N	Cruzain inh noDet inconclusive
CN1CCN(C(=S)Nc2ccc(Cl)cc2Cl)CC1	Cruzain inh noDet 1.6µM
CCSc1nnc(NC(=O)c2csc3c2CCC(C)C3)s1 (centres undefined)	Cruzain inh noDet 12.6µM
Cc1ccc(NC(=O)CSc2nc(-c3ccco3)nc3cc(=O)[nH]n23)cc1	none
CC(C)C(=O)N1c2ncnn2C2(CCCCC2)[C@@H]2CCCC[C@@H]21	none
COc1ccc(Br)cc1C1Sc2ccccc2NC2=C1C(=O)c1ccccc12 (centres undefined)	Cruzain inh noDet 16µM
C#CCOCCOCCOCCNc1nc(N2CCN(C(=O)Cn3cc(CCCN=C(N)N)nn3)CC2)nc(N2CCN(C(=O)[C@H](C(C)C)n3cc(CCO)nn3)CC2)n1	none
COc1ccc2c(c1)c(CC(=O)NCc1ccc3c(c1)OCO3)c(C)n2C(=O)c1ccc(Cl)cc1	none
COc1ccccc1CNC(=O)C1CCCN(S(=O)(=O)c2ccc3c(c2)oc(=O)n3C)C1 (centres undefined)	none
O=C(NCCc1ccccc1)c1ccc(=O)oc1	none
CCCCN1CCc2nc(N3CCN(c4ncccn4)CC3)ncc2C1	none
C(=C\c1ccccc1)/C=N/Nc1nc2ccccc2s1	Cruzain inh noDet inconclusive
CC(Oc1ccccc1F)C(=O)Nc1ccc(-c2nc3ccccc3s2)cc1 (centres undefined)	none
Cn1cc(/C=N/n2cnc3scc(-c4ccc(Cl)cc4)c3c2=O)c2ccccc21	Cruzain inh noDet 25.1µM
COc1ccc(N(CC(C)C)S(=O)(=O)c2nnc(NC(=O)c3cccs3)s2)cc1	none
Cc1ccc(S(=O)(=O)ON2C(=O)c3cccc4cccc(c34)C2=O)cc1	none
COc1ccccc1-c1ccc(/C=C2/C=C(CC(C)C)OC2=O)o1	Cruzain inh noDet 31.6µM
O=C(Nc1ccc(Oc2ccccc2)cc1)c1ccc(F)c(S(=O)(=O)N2CCN(c3ccccc3F)CC2)c1	Cruzain inh noDet 7.9µM
FC(F)(F)c1nc2nncn2c2c1CCCCC2	none
COc1ccc(/C=C/C(=O)Nc2ccc(-c3nnc4n3CCCCC4)cc2)c(OC)c1	Cruzain Triton 14.1µM
O=[N+]([O-])/C=C\c1cc2ccccc2[nH]1	none
CCCCOC(=O)c1ccc(NC(=O)Cc2coc3ccc(C(C)C)cc23)cc1	none
CSc1ccc(C2c3[nH]c4ccccc4c3CCN2C(=O)CCC2CCCC2)cc1 (centres undefined)	Cruzain inh noDet 10µM
Oc1ccc2ccccc2c1/C=N/Nc1nnc(-c2ncc[nH]2)c2ccccc12	Cruzain inh noDet 25µM
COc1ccccc1NCc1cccn1-c1nnc(N2CCOCC2)s1	none
O=C(CCC1CCCC1)Nc1nnc(-c2ccc3c(c2)OCO3)s1	Cruzain inh noDet 10µM
CCN1CCC(O)([C@H](C(=O)O)c2ccccc2)CC1	none
CCSc1ccccc1C(=O)Nc1ccc(-c2nc3ccccc3s2)c(O)c1	Cruzain inh noDet 7.94µM
Cc1cc(C)c(NC(=O)C(C)n2c(=O)cc(-c3ccccc3)c3c(C)nn(C)c32)c(C)c1 (centres undefined)	none
COc1ccc(OC)c(-c2csc(NC(=O)C3c4ccccc4Oc4ccccc43)n2)c1	Cruzain inh noDet 20µM
CC1CCc2c(sc(Nc3nc4c(F)cccc4s3)c2C(N)=O)C1 (centres undefined)	none
COc1ccc(N(CC(=O)NCc2ccco2)S(C)(=O)=O)cc1Cl	none
CC(=O)c1ccc(NC(=O)C(C)OC(=O)c2ccc(NS(=O)(=O)c3ccc(F)c(F)c3)cc2)cc1 (centres undefined)	Cruzain inh noDet 15.8µM
Cc1nnc(N/N=C/c2cccc(OCc3ccc(Cl)c(Cl)c3)c2)n1N	Cruzain Triton 22.4µM, Cruzain inh noDet inconclusive
COc1ccc(/C=c2\s/c(=C/C(=O)c3ccc(C)cc3)[nH]c2=O)c(OC)c1	Cruzain inh noDet 25.1µM
COc1cccc(Nc2nc(-c3sc(N)nc3C)cs2)c1	Cruzain Triton inconclusive, Cruzain inh noDet 13µM
C=CCn1c(SCC(=O)Nc2cccc3ccccc23)nnc1-c1cnccn1	none
O=C(Nn1c(O)c(C=C2N=c3ccccc3=N2)sc1=S)c1ccccc1	none
C[C@@H](CSC(=N)N)C(N)=O	none
CC(C)c1ccc(NC(=O)CSc2nc(=O)n(Cc3cccnc3)c3c2CCC3)cc1	Cruzain inh noDet inconclusive
c1c[nH]c(CN2CCOCC2)n1	none
O=C(NCC(c1cccs1)S(=O)(=O)c1cccs1)c1cccc(F)c1 (centres undefined)	none
O=C(O)COCC(=O)Nc1ccc2c(c1)CCC2	none
